Measurements from PubChem BioAssay.

Assays:
[1] = test system: Human papillomavirus type 1a protein E7 (residues 44-93); experiment: HPV1a E7 fragment binders on microarrays, primary screen, biochemical, small-molecule microarray, residues 44-93, 635 nm fluorescence (AID 1108); details: small-molecule microarray binding, fluorescence 635 nm; higher = more signal;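 note: E7 fragment applied at 1 µg/mL in TBST for 1 h at 4 C; score combines spot fluorescence with its signal to noise ratio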
[2] = modulators of HCV replicon luciferase signal, primary screen, HCV replication inhibitor project, Huh7 cells, luciferase reporter (AID 1109); details: 48 h, higher = more signal;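 note: huh7 hepatoma cells harbouring a luciferase neomycin HCV replicon reporter; luciferase luminescence as measure of HCV replicon replication; test concentration not given here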
[3] = target: Left-right determination factor 2 (Homo sapiens) (UniProt O00292); experiment: LEFTY2 binders on small-molecule microarrays, primary screen, biochemical, small-molecule microarray, 635 nm fluorescence scan (AID 1110); details: LEFTY2 binding, higher = more signal
Left-right determination factor 2 (Homo sapiens), sequence (O00292 whole entry, looked up): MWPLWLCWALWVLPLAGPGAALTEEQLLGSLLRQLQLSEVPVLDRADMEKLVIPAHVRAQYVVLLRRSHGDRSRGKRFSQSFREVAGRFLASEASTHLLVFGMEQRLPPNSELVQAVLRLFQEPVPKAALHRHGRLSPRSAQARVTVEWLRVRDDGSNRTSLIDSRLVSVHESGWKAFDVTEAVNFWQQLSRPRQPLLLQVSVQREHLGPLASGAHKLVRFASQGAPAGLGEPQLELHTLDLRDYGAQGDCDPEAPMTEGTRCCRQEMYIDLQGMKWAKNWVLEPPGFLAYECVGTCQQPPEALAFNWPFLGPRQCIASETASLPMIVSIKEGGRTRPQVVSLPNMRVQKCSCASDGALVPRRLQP

[4] = target: Calmodulin-1 (Homo sapiens) (UniProt P0DP23); experiment: CALM1 binders on microarrays, EGTA buffer, profiling panel, biochemical, small-molecule microarray, Cy5-labelled CALM1 (AID 1111); details: Cy5-CALM1 binding fluorescence, higher = more signal;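 note: labelled calmodulin applied in Tris saline Tween buffer holding calcium plus EGTA and DTT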
[5] = target: Calmodulin-1 (Homo sapiens) (UniProt P0DP23); experiment: calcium-bound CALM1 binders on microarrays, profiling panel, artefact control for SMM control-protein annotation, biochemical, small-molecule microarray, Cy5-labelled CALM1, plus calcium (AID 1112); details: Cy5-CALM1 binding fluorescence, higher = more signal;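 note: score merges spot fluorescence with signal to noise from triplicate slides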
[6] = small-molecule microarray binders of probe aWnt5a, primary screen, biochemical, biotinylated probe, 635/667 nm fluorescence (AID 1113); details: higher = more signal;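 note: score merges 667 nm fluorescence intensity with signal-to-noise per printed feature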
[7] = small-molecule microarray binders of probe aShh, primary screen, biochemical, biotinylated probe, 635/667 nm fluorescence (AID 1114); details: higher = more signal;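 note: probe is biotin-labelled aShh protein from a stem cell growth factor screen; measures binding of labelled protein to compounds printed on the slide; score merges feature fluorescence at 667 nm with signal-to-noise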
[8] = small-molecule microarray binders of probe aNog, primary screen, biochemical, biotinylated probe, 635/667 nm fluorescence (AID 1115); details: higher = more signal;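 note: probe is biotinylated aNog protein used at 0.15 µg/mL for 1 h at 4 C; z-score combines 667 nm fluorescence of each spot with its signal to noise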
[9] = target: Torsin-1A-interacting protein 1 (Homo sapiens) (UniProt Q5JTV8); experiment: LAP1 binders from COS7 cell lysate, primary screen, small-molecule microarray, 635/667 nm fluorescence (AID 1116); details: COS7-hLAP1 lysate binding, 635 nm fluorescence, higher = more signal
Torsin-1A-interacting protein 1 (Homo sapiens), sequence (Q5JTV8 whole entry, looked up): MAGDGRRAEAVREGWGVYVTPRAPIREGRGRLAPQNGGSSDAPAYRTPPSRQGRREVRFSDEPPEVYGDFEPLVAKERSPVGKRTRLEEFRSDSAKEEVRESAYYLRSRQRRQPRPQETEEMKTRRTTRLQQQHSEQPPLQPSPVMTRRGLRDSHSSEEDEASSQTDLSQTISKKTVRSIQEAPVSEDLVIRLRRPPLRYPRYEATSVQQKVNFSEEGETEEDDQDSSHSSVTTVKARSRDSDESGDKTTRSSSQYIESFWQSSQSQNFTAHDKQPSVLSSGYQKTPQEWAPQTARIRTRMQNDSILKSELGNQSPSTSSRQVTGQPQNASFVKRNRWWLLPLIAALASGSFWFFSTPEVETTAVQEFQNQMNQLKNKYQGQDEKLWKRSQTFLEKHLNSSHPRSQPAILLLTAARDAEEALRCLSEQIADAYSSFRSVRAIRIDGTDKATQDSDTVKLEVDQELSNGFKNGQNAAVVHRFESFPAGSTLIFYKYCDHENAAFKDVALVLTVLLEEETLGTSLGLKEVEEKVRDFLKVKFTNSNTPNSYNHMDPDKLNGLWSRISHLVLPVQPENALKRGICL

[10] = target: Alpha-bungarotoxin (Bungarus multicinctus) (UniProt P60615); experiment: alpha-bungarotoxin binders on microarray, profiling panel, artefact control for SMM control protein annotation, biochemical, small-molecule microarray, Alexa647 label, 635/667 nm fluorescence (AID 1117); details: alpha-BTX-A647 binding fluorescence, higher = more signal
Alpha-bungarotoxin (Bungarus multicinctus), sequence (P60615 whole entry, looked up): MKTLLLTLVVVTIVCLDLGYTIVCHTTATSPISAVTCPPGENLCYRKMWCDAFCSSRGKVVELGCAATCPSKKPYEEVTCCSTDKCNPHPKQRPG

Compound	composite z-score [1]	z-score [2]	composite z-score [3]	composite z-score [4]	composite z-score [5]	composite z-score [6]	composite z-score [7]	composite z-score [8]	composite z-score [9]	composite z-score [10]
CN(C)CCCC[C@@H]1NC(=O)[C@H]2C[C@@H](C(=O)NCCCCCCN)[C@@H](c3ccc(O)cc3)N2C1=O	1.23	0.251	1.48	1.67	0.921	0.257	0.109	1.59	1.74	2.75
O=C1OCCC/C=C\[C@H]2OC34C=CCN(Cc5ccccc5)C(=O)[C@H]3N(CCCO)C(=O)[C@@H]4C12 (stereo not given in full)	0.0636	-0.779	-2.09	-0.537	0.464	-0.178	-0.16	-0.244	1.82	-0.972
CN(C)CCCCCCNC(=O)[C@H]1C[C@H]2C(=O)N[C@@H](CCCCN)C(=O)N2[C@H]1c1cccc(OCCO)c1	1.56	0.386	1.71	1.99	1.16	1.06	2.92	3.26	4.54	2.52
COc1ccc(-c2cc3c(c(-c4ccc(Oc5ccccc5)cc4)n2)[Si](C(C)C)(C(C)C)OC3)cn1	-0.419	-1.15	-0.123	-0.266	0.211	-0.206	-0.0553	-0.224	-0.286	0.199
CN(C)C(=O)[C@]1(Cc2ccccc2N=[N+]=[N-])N=C(c2ccc(OCCCO)cc2)O[C@@H]1c1ccccc1N=[N+]=[N-]	1.38	-2.69	0.116	1.7	0.497	-0.0179	0.0796	1.39	2.54	1.22
COC(=O)[C@H](Cc1ccccc1)N[C@@H](/C=C/C1CC1)[C@H](O)Cc1ccccc1	-0.431	-0.95	-0.517	0.125	-0.736	0.454	-0.309	-0.349	0.729	0.342
CCCCCCc1nc(-c2cc(C)c(OC)c(C)c2)cc2c1[Si](C(C)C)(C(C)C)OC2	0.0047	0.777	-0.21	-0.268	-0.256	-0.124	-0.273	-0.244	-0.359	0.19
C=C(CC1([C@@H](NP(=O)(c2ccccc2)c2ccccc2)[C@H]2C[C@@H]2CCCC)CC1)c1ccccc1	1.23	-0.776	-0.0117	1.19	1.15	0.186	0.257	0.0585	1.17	0.598
CC(C)OC(=O)C=C1C[C@@H](c2ccccn2)O[C@@H](c2ccccn2)O1	-0.0187	-0.884	1.05	-1.38	-0.98	-0.0607	0.489	-0.457	0.429	0.6
CC1(C)C2C=C(C(O)C3C=CC4C(=O)NC(=O)C4N3Nc3ccc(Cl)cc3Cl)C[C@@H]1C2 (stereo not given in full)	0.772	-1.45	-0.0061	2.35	1.01	-0.006	0.275	0.503	1.27	1.31
CN1C(=O)C2C=CC(C(O)C#Cc3ccccc3)N(N3CCCCC3)C2C1=O (stereo not given)	-1.16	-0.451	0.414	1.19	0.657	0.234	0.668	0.564	0.494	1.04
C[N+](C)(C)CCCCNC(=O)[C@@H]1C[C@@H]2C(=O)N[C@@H](Cc3ccccc3)C(=O)N2[C@@H]1c1cccc(OCCO)c1	-1.03	-0.759	0.633	-0.985	0.18	-0.178	-0.0146	-0.12	0.0849	-0.671
O=C(NCCN1CCOCC1)[C@@H]1c2ccccc2C(=O)N(C2CCCCC2)[C@H]1c1ccc(CO)cc1	1.44	-1.49	-0.0308	0.0999	-0.336	-0.101	-0.138	0.76	0.0614	-0.0569
COCCOC(=O)N1C(=O)[C@@]2(c3ccccc31)[C@H](c1ccc(O)cc1)N1[C@H](c3ccccc3)[C@H](c3ccccc3)OC(=O)[C@H]1[C@@H]2C(=O)Nc1nc2ccccc2s1	1.19	-0.993	0.118	1.29	0.501	-0.0276	0.249	0.0308	1.33	1.87
C=CC[C@@]12N=C(c3ccc(OCCCO)cc3)O[C@@H]1c1ccccc1N(C)C2=O	1.16	-1.56	0.0838	0.422	-0.206	0.14	0.547	-0.621	-0.0062	1.21
CN1C=C(C(=O)OCCS(C)(=O)=O)C(C(=O)OCCS(C)(=O)=O)=CC(c2ccc(CO)cc2)=CC1C1CC1 (stereo not given)	-0.0095	-0.595	0.328	0.405	-0.306	-0.105	-0.0681	0.366	1.83	0.274
C=CCC(OC(C)=O)[C@@H]1[C@@H](N(Cc2ccc(-c3ccccc3)cc2)C(=O)Cc2ccc(OC)cc2)c2cc(OCCCO)ccc2N1C(=O)Cc1ccc2ccccc2c1 (stereo not given in full)	-0.285	-1.14	-0.305	-0.247	0.831	-0.0297	-0.0769	-0.366	-0.172	0.87
COc1ccc(C#Cc2ccc3c(c2)[C@]2(C(=O)N3)[C@H](c3ccccc3OCCO)N3[C@H](c4ccccc4)[C@H](c4ccccc4)OC(=O)[C@H]3[C@@H]2C(=O)Nc2nc3ccccc3s2)cc1	1.35	-2.83	0.464	0.844	-0.104	-0.128	-0.0556	1.76	0.307	1.62
CCOC(=O)[C@H]1C/C=C/C[C@H](C(=O)OCC)C(=O)O[C@H]2[C@@H](OC)O[C@H](CO)[C@@H](OC(=O)c3c(OC)cccc3OC)[C@@H]2OC1=O	-0.908	-3.32	0.204	0.34	0.208	-0.126	0.244	0.65	0.11	1.1
O=C1c2ccccc2[C@](Cc2ccccc2I)(C(=O)NCC(F)(F)F)[C@H](c2ccc(CO)cc2)N1Cc1ccccc1Cl	1.41	-0.798	-0.141	1.03	0.512	-0.0472	0.0632	-0.239	0.208	0.918
C=CCC(OC(C)=O)[C@@H]1[C@@H](N(Cc2ccc(-c3ccccc3)cc2)C(=O)c2ccc(-c3ccccc3)cc2)c2cc(OCCCO)ccc2N1C(=O)Cc1ccc2ccccc2c1 (stereo not given in full)	0.422	-0.4	0.0959	0.436	0.704	-0.0566	-0.345	0.221	0.359	0.0054
COCC(=C=CC[C@@H](O)c1cccc(OCCO)c1)C[C@@H](O)c1ccccn1	-0.768	0.0065	0.493	-0.301	-0.0023	-0.0459	-0.221	-0.388	1.15	0.216
